Eight compounds from PubChem BioAssay (NCI) can be followed below.

About 83,000 compounds went through this panel and 20% of them were active in at least one assay; those are over-represented in the sample as a whole.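 For each line, cells grew in 96-well plates with the test compound present at a single concentration for 48 hours.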 Unmarked numbers belong to inactive results. The source made the active and inactive calls. The calls were made as follows: active = growth percent below 10; inactive = the rest.

Among the test systems are SK-MEL-2 melanoma; SN12C renal; UO-31 renal; TK-10 renal; ACHN renal; CAKI-1 renal; A498 renal; CCRF-CEM leukemia; MOLT-4 leukemia; SR leukemia; RPMI-8226 leukemia; OVCAR-8 ovarian; OVCAR-5 ovarian; OVCAR-4 ovarian; SK-OV-3 ovarian; IGROV1 ovarian; OVCAR-3 ovarian; HS 578T breast; NCI/ADR-RES ovarian.
Experiment in all cases: NCI-60 one-dose screen, 48 h (100 = growth as untreated, 0 = no growth, -100 = all killed)
Holding throughout (settings): 10 µM unless noted

In the case of `Cc1nn(-c2ccccc2)c(N)c1N=C1NC(=O)/C(=C/c2ccc(Br)cc2)S1`, the growth in the experiment on SK-MEL-2 melanoma was 104%; in the experiment with SN12C renal, 73.8%; with UO-31 renal it was 72.1%; in the experiment with TK-10 renal it was 106%; in the experiment with ACHN renal it was 88.5%; with CAKI-1 renal, 68%. Moreover, the growth in the experiment on A498 renal was 67%; in the experiment with CCRF-CEM leukemia, 72.1%; in the experiment with MOLT-4 leukemia, 80.8%; in the experiment with SR leukemia it was 36.8%; in the experiment with RPMI-8226 leukemia, 42.3%; in the experiment on OVCAR-8 ovarian, 98.8%. The growth was 72.7% in the experiment on OVCAR-5 ovarian; 95.6% with OVCAR-4 ovarian; 84.8% in the experiment on SK-OV-3 ovarian; 99.6% in the experiment with IGROV1 ovarian; 72% in the experiment with OVCAR-3 ovarian; 93.6% with HS 578T breast. For the same compound, the growth in the experiment on NCI/ADR-RES ovarian was 77.7%.

With `CCc1n(Cc2ccc3ccccc3n2)cc[n+]1Cc1ccc2ccccc2n1`, the growth in the experiment with SK-MEL-2 melanoma was -27.3% (active); in the experiment with SN12C renal, 10.7%; in the experiment with UO-31 renal it was 89.5%; with TK-10 renal, 41.9%; with ACHN renal, 93.3%; in the experiment on CAKI-1 renal it was 98%. The growth with A498 renal is 84.9%; in the experiment with CCRF-CEM leukemia, 28.1%; in the experiment with MOLT-4 leukemia, 28.6%; in the experiment with SR leukemia, 30.2%; with RPMI-8226 leukemia, -1.65% (active); with OVCAR-8 ovarian, 27.1%. For the same compound, the growth in the experiment on OVCAR-5 ovarian was 43.2%; with OVCAR-4 ovarian it was 14.5%; with SK-OV-3 ovarian, 33.4%; with IGROV1 ovarian, 30%; with OVCAR-3 ovarian, 14.2%; in the experiment with HS 578T breast, 44.8%. Moreover, the growth in the experiment with NCI/ADR-RES ovarian is 104%.

As for `Nc1nc(NC(=O)Nc2ccc(C(=O)O)cc2)nn1-c1ccc(S(N)(=O)=O)cc1`, the growth is 110% in the experiment with SK-MEL-2 melanoma; 89.5% in the experiment on SN12C renal; 80.7% with UO-31 renal; 106% in the experiment with TK-10 renal; 99.6% in the experiment on ACHN renal; 90.3% with CAKI-1 renal. In addition, the growth with A498 renal is 90.6%; in the experiment on CCRF-CEM leukemia, 99.4%; with MOLT-4 leukemia, 93.1%; in the experiment with SR leukemia, 99.5%; in the experiment with OVCAR-8 ovarian, 86.8%; in the experiment with OVCAR-5 ovarian, 95.9%. For the same compound, the growth with OVCAR-4 ovarian was 103%; in the experiment on SK-OV-3 ovarian it was 107%; in the experiment with IGROV1 ovarian, 94%; in the experiment with OVCAR-3 ovarian it was 95.7%; in the experiment on HS 578T breast it was 88.1%; with NCI/ADR-RES ovarian, 103%.

Regarding `CCOC(=O)c1[nH]c2c(c1C)-c1[nH]c(=O)c(S(=O)(=O)c3ccccc3)cc1SC2`, the growth in the experiment on SK-MEL-2 melanoma is 56.4% [100 µM]; with SN12C renal, 59.5% [100 µM]; with UO-31 renal, 54.2% [100 µM]; in the experiment with TK-10 renal, 13.1% [100 µM]; in the experiment with ACHN renal it was 20.9% [100 µM]; in the experiment on CAKI-1 renal, 16.2% [100 µM]. The growth with A498 renal is 21.4% [100 µM]; in the experiment with CCRF-CEM leukemia it was 52.1% [100 µM]; in the experiment on MOLT-4 leukemia, 57.3% [100 µM]; in the experiment on SR leukemia it was 39.4% [100 µM]; with RPMI-8226 leukemia, 33.3% [100 µM]; in the experiment with OVCAR-8 ovarian it was 25.3% [100 µM]. Further, the growth is 89.6% [100 µM] in the experiment with OVCAR-5 ovarian; 59.8% [100 µM] in the experiment with SK-OV-3 ovarian; 48.7% [100 µM] in the experiment on IGROV1 ovarian; -15.1% [100 µM] (active) with OVCAR-3 ovarian; 28.1% [100 µM] in the experiment on HS 578T breast; 59.7% [100 µM] in the experiment on NCI/ADR-RES ovarian.

In the case of `O=C(O)[C@@H](Cc1ccc2ccccc2c1)NC(=O)n1c2ccccc2c2ccccc21`, the growth was 33.3% with SK-MEL-2 melanoma; 34.1% in the experiment with SN12C renal; 58.1% in the experiment with TK-10 renal; 48.8% in the experiment on ACHN renal; 30.5% in the experiment on CAKI-1 renal; 9.24% (active) in the experiment with A498 renal. Further, the growth in the experiment with CCRF-CEM leukemia was 13%; in the experiment with MOLT-4 leukemia it was 24.5%; with SR leukemia it was 25.7%; in the experiment with RPMI-8226 leukemia, 9.9% (active); in the experiment with OVCAR-8 ovarian, 21.2%; in the experiment with OVCAR-5 ovarian it was 37.6%. For the same compound, the growth is 43.9% in the experiment with OVCAR-4 ovarian; 39.7% in the experiment with SK-OV-3 ovarian; 29.6% in the experiment on IGROV1 ovarian; 6% (active) with OVCAR-3 ovarian; 17.4% with HS 578T breast; 7.01% (active) with NCI/ADR-RES ovarian.

Regarding `O=C(Oc1ccc(CCl)cc1)c1ccccc1`, the growth in the experiment with SK-MEL-2 melanoma is -71.4% (active); with SN12C renal, -84.8% (active); in the experiment on TK-10 renal, -96.3% (active); in the experiment with ACHN renal, -92.1% (active); in the experiment with CAKI-1 renal, -96.3% (active); in the experiment on A498 renal it was -87.4% (active). In addition, the growth with CCRF-CEM leukemia is -48.6% (active); in the experiment with MOLT-4 leukemia, -49.7% (active); in the experiment with SR leukemia, -43.7% (active); in the experiment with RPMI-8226 leukemia it was -50.2% (active); with OVCAR-8 ovarian it was -84.5% (active); with OVCAR-5 ovarian, -85.2% (active). In addition, the growth in the experiment on OVCAR-4 ovarian is -83.1% (active); in the experiment on SK-OV-3 ovarian, -100% (active); with IGROV1 ovarian, -81.4% (active); in the experiment on OVCAR-3 ovarian, -97.3% (active); in the experiment on HS 578T breast it was -13.4% (active); with NCI/ADR-RES ovarian, -63.7% (active).

`O=[N+]([O-])c1cc(NS(=O)(=O)c2ccccc2)ccc1NS(=O)(=O)c1ccccc1`: the growth in the experiment on SK-MEL-2 melanoma is 99.6%; with SN12C renal, 90.4%; in the experiment with TK-10 renal, 112%; in the experiment with ACHN renal, 91.4%; with CAKI-1 renal, 129%; in the experiment on A498 renal it was 115%. Further, the growth in the experiment with CCRF-CEM leukemia is 96.3%; in the experiment with MOLT-4 leukemia it was 117%; in the experiment with SR leukemia, 128%; in the experiment on RPMI-8226 leukemia it was 109%; with OVCAR-5 ovarian it was 106%; in the experiment with OVCAR-4 ovarian it was 106%. Besides, the growth in the experiment on SK-OV-3 ovarian is 102%; in the experiment on IGROV1 ovarian, 119%; in the experiment with OVCAR-3 ovarian, 111%; with HS 578T breast it was 98.5%; in the experiment on NCI/ADR-RES ovarian, 105%.

On to `COc1ccc(NC(=O)Nc2ccc(OCCCCCC(=O)NO)cc2)cc1`, for which the growth with SK-MEL-2 melanoma is 79.9%; with SN12C renal, 97%; in the experiment on UO-31 renal, 87.4%; with TK-10 renal, 89.3%; with ACHN renal, 107%; in the experiment with CAKI-1 renal, 93.5%. In addition, the growth was 85.2% in the experiment with A498 renal; 85.6% in the experiment with CCRF-CEM leukemia; 85.6% in the experiment with MOLT-4 leukemia; 71.6% in the experiment on SR leukemia; 97.8% in the experiment with RPMI-8226 leukemia; 87.8% in the experiment with OVCAR-8 ovarian. In addition, the growth in the experiment with OVCAR-5 ovarian is 113%; in the experiment on SK-OV-3 ovarian, 97.1%; with IGROV1 ovarian it was 115%; in the experiment on OVCAR-3 ovarian, 103%; in the experiment with HS 578T breast, 94.1%; in the experiment on NCI/ADR-RES ovarian it was 99.6%.
